Tests used:
Assay in all cases: log2 ratio of Biotin-Ahx-Ub-VS probe labelling (fragment/DMSO); higher = less target engagement (more negative = stronger competition), active = hit call of the paper (q ≤ 0.05, log2 ratio ≤ -1)
Conditions in all cases: compound concentration: 200 uM; treatment time: 3 h
USP9X = USP9X (UniProt Q93008)
Outline: (§1)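 In triplicate, 495 µg of HEK293T lysate per sample was incubated with fragment at 200 µM or vehicle for 3 h. Biotin-Ahx-Ub-VS was then added to 0.5 µM final for 1 h, and labelled DUBs were captured with NeutrAvidin, digested with LysC and trypsin, and measured by diaPASEF LC-MS/MS. Data are average log2 fragment/vehicle ratios by unpaired t-test from global-median-normalised Spectronaut label-free quantities, restricted to proteins with ≥2 unique peptides.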

UniProt O00487 = target: UniProt O00487
Chain of UniProt O00487 (O00487 whole entry): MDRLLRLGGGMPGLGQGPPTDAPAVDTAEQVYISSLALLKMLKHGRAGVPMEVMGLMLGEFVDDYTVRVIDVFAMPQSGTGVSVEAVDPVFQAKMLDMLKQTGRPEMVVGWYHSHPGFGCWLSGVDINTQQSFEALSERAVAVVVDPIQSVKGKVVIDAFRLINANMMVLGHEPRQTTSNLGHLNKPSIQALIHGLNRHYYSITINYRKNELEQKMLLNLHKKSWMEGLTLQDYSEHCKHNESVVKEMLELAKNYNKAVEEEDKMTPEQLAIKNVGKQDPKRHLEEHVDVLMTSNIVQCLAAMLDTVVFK
Outline: as §1

UniProt O00507 = target: UniProt O00507
Outline: as §1

UniProt P51784 = target: UniProt P51784
Chain of UniProt P51784 (P51784 whole entry): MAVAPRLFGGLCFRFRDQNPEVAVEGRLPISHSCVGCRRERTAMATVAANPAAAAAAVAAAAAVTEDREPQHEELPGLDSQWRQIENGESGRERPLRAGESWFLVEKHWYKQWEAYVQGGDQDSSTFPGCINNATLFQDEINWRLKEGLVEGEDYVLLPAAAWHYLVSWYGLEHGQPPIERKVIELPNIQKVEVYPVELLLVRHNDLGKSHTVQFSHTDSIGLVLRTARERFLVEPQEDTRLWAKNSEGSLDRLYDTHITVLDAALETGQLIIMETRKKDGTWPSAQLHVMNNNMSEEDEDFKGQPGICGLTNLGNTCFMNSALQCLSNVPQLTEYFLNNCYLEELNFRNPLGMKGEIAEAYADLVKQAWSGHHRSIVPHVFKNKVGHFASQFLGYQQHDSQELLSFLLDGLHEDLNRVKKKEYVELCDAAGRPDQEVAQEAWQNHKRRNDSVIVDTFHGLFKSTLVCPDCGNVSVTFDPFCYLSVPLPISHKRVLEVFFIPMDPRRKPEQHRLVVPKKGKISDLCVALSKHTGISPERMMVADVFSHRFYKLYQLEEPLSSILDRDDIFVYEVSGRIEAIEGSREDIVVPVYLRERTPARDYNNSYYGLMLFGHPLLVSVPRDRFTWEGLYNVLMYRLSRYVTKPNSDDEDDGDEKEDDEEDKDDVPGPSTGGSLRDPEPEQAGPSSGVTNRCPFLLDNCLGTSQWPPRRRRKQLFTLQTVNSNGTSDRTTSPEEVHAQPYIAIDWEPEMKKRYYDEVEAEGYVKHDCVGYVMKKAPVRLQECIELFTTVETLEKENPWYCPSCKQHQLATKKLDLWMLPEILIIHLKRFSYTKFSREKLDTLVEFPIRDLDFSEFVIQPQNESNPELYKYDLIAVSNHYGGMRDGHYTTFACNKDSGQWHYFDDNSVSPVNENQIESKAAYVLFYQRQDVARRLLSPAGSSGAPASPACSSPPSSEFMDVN
Outline: as §1

UniProt Q5T2D3 = target: T1, UniProt Q5T2D3
T1 sequence (whole entry): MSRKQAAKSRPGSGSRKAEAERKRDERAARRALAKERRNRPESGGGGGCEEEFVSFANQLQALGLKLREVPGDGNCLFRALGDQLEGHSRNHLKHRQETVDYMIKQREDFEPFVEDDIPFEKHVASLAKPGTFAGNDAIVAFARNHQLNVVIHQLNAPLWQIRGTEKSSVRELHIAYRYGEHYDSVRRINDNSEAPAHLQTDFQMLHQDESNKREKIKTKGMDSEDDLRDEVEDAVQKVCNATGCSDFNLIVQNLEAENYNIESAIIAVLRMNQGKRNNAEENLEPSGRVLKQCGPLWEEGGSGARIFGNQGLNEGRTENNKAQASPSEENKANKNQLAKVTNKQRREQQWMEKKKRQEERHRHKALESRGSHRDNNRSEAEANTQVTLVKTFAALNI
Outline: as §1

UniProt Q8TE49 = target: T2, UniProt Q8TE49
T2 sequence (whole entry): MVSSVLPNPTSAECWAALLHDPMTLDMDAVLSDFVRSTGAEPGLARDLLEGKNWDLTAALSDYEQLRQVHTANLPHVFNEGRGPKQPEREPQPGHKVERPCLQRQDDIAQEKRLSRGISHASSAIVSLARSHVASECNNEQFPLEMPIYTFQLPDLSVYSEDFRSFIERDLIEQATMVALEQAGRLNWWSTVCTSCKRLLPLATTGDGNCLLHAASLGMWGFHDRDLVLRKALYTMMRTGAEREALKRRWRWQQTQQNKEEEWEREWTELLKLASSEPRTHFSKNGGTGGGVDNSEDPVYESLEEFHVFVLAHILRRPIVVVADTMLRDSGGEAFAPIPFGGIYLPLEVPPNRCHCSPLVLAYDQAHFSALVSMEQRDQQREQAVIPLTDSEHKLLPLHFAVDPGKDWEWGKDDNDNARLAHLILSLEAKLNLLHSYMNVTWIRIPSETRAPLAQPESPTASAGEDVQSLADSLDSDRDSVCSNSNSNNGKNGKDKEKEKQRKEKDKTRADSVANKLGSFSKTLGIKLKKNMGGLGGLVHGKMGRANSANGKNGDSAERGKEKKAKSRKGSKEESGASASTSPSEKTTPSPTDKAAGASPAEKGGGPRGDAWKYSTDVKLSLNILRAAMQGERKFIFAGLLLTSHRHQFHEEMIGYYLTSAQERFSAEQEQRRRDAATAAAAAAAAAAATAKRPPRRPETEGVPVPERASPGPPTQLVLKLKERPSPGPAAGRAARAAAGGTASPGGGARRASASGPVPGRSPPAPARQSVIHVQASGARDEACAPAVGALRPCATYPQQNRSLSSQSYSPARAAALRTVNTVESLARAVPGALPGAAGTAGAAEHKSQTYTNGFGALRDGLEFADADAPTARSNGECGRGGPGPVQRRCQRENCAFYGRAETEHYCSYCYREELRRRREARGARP
Outline: as §1

UniProt Q9P2H5 = target: T3, UniProt Q9P2H5
T3 sequence (whole entry): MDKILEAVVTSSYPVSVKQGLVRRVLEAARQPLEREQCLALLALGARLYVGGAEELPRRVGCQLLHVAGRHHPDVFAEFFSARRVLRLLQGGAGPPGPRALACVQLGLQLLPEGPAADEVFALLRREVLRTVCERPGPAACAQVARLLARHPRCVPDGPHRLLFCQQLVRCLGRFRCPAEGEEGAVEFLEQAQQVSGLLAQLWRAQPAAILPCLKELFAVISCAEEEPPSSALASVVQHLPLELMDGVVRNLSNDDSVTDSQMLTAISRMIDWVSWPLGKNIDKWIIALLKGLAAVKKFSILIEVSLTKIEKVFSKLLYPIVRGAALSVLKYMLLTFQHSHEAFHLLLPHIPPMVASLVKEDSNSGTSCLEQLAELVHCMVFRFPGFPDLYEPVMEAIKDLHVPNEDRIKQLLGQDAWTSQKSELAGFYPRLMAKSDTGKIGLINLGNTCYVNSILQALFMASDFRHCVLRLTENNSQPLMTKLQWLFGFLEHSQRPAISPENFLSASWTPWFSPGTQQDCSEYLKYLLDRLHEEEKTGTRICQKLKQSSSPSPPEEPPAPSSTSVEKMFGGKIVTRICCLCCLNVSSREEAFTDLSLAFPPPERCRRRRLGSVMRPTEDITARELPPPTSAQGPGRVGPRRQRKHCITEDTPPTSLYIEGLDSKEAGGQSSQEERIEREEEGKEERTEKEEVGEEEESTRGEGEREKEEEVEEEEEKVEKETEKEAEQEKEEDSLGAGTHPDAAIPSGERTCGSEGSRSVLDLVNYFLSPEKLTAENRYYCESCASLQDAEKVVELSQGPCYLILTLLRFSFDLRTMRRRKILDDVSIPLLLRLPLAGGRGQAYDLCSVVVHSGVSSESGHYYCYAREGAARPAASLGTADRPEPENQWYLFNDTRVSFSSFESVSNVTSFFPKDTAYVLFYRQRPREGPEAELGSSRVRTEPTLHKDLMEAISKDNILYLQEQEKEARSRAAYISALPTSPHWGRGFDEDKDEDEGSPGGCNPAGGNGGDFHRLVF
Outline: as §1

UniProt Q9UGI0 = target: T4, UniProt Q9UGI0
T4 sequence (whole entry): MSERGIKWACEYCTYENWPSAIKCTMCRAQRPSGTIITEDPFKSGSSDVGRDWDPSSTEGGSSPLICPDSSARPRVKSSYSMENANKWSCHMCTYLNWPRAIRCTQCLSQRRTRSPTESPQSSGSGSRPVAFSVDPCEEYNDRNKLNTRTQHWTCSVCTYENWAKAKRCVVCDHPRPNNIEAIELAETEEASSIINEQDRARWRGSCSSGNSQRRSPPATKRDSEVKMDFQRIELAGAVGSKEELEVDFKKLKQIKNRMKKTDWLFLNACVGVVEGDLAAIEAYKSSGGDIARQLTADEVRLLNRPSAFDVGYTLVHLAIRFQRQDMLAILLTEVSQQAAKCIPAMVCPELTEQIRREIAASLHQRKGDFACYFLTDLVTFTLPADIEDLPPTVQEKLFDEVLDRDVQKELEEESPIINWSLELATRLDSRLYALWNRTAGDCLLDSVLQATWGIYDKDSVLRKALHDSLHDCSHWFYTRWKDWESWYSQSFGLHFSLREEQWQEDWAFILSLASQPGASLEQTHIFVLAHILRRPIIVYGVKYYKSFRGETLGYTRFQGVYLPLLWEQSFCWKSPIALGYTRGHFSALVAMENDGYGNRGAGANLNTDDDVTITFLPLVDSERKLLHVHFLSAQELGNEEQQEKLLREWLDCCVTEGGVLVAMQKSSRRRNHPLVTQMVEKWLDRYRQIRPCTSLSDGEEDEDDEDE
Outline: as §1

YOD1 = target: T5, YOD1 (UniProt Q5VVQ6)
T5 sequence (whole entry): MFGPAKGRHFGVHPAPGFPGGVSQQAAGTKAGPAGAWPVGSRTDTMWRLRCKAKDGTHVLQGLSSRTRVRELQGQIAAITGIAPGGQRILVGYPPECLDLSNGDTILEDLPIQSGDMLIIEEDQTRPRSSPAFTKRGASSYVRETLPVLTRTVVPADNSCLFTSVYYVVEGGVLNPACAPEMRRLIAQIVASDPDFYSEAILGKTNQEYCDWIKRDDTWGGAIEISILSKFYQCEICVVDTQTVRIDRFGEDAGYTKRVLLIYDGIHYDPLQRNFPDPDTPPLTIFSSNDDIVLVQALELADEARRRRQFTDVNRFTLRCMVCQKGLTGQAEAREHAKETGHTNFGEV
Outline: as §1

Measured: log2 ratio of Biotin-Ahx-Ub-VS probe labelling

Chain of USP9X (Q93008 whole entry, the tested form may be a part): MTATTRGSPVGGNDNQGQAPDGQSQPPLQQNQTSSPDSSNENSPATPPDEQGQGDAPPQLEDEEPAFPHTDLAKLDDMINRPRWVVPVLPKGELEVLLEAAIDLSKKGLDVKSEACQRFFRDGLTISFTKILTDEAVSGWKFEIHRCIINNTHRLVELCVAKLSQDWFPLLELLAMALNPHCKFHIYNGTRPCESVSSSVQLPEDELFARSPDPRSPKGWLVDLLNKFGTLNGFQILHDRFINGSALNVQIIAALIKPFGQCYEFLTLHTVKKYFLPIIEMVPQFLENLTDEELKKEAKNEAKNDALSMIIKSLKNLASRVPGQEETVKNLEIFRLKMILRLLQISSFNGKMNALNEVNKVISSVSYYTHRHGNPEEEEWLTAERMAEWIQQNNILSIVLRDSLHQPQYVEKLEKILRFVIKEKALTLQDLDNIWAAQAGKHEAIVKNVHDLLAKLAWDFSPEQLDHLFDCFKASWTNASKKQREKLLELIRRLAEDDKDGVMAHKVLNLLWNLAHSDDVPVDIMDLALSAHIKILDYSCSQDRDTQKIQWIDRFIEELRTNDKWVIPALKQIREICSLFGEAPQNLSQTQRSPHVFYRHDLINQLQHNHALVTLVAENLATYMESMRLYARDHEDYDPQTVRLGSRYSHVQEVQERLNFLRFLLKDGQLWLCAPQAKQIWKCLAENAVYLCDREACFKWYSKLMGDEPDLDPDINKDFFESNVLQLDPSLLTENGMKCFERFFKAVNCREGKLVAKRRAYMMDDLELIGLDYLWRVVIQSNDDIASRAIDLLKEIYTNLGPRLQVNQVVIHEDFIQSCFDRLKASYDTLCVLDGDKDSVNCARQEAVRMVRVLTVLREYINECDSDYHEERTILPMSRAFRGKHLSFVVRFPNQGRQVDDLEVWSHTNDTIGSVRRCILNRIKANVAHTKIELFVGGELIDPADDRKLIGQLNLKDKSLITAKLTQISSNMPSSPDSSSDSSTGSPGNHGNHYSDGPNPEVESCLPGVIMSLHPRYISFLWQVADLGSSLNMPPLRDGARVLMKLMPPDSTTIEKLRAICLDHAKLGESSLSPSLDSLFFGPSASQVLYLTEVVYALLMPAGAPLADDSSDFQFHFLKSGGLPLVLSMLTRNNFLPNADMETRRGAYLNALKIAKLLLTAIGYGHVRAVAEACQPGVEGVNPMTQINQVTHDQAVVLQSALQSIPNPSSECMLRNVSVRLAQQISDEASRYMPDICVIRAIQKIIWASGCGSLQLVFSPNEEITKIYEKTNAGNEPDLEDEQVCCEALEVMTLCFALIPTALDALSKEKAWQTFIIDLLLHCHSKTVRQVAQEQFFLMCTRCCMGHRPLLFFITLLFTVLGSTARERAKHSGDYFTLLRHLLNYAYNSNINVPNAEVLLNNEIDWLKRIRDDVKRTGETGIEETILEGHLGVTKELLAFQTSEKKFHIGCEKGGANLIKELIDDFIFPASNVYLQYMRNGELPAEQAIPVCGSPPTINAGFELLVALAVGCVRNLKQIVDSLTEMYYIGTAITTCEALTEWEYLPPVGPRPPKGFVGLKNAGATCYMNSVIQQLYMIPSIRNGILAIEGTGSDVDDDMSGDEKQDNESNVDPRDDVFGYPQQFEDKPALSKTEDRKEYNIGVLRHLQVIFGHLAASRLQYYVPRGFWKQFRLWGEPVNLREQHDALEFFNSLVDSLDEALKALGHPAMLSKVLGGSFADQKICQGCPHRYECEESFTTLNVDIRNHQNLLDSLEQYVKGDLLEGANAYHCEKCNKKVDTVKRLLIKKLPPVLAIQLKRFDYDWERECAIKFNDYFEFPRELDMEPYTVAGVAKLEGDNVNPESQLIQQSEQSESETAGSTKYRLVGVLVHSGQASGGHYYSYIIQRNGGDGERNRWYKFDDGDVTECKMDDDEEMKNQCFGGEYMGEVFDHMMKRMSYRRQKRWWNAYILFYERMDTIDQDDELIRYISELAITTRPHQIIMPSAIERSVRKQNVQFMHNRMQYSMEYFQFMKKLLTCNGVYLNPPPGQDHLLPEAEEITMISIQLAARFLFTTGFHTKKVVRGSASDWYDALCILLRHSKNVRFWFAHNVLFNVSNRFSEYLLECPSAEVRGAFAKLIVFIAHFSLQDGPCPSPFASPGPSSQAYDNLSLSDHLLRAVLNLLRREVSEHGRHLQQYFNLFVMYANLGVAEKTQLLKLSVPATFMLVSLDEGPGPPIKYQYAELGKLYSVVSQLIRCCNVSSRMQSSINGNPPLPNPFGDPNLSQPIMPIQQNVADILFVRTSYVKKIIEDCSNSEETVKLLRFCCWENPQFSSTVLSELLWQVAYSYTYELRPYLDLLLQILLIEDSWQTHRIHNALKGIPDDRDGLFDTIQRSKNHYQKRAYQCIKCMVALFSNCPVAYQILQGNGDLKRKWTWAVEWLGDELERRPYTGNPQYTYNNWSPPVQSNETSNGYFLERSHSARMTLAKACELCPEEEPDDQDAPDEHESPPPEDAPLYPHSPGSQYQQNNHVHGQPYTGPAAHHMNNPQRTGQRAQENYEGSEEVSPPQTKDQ

Cl.O=C(CCl)N1CCCC(c2ncc[nH]2)C1 (centres undefined)
inactive: USP9X -0.121 | UniProt O00487 -0.0974 | UniProt O00507 0.0496 | UniProt P51784 0.000136 | UniProt Q5T2D3 -0.124 | UniProt Q8TE49 -0.0422 | UniProt Q9P2H5 0.113 | UniProt Q9UGI0 -0.517 | YOD1 -0.0255

Source: the supplement of paper PMC11732987, “Enantioselective OTUD7B fragment discovery through chemoproteomics screening and high-throughput optimisation” (Communications Chemistry, 2025)
